According to publication PMC11062922 (Nature Chemical Biology, 2023):
Where two headings read alike, the source gives them in different places.

Legend:
Parameters in all cases: species or system human, MV4-11 + K-562 + COLO205 + SK-N-BE2 + OVCAR-8
FLT3 = details: read-out: apparent Kd, n = 1
MYLK3 = details: read-out: apparent Kd, n = 1
TNIK = details: read-out: apparent Kd, n = 1
TTK = details: read-out: apparent Kd, compound concentrations: 100 nM and 1000 nM (sheet 'Samples'), n = 1
FLT4 = details: read-out: apparent Kd, n = 1
NQO2 = details: read-out: apparent Kd; compound concentrations: 100 nM and 1000 nM (sheet 'Samples'), CATDS: 0.45168770198248398; n = 1
FN3KRP = details: read-out: apparent Kd; compound concentrations: 100 nM and 1000 nM (sheet 'Samples'), CATDS: 1; n = 1
MAP3K1 = details: read-out: apparent Kd; compound concentrations:100 nM and 1000 nM (sheet 'Samples'); n = 1
MAP4K5 = details: read-out: apparent Kd; compound concentrations:100 nM and 1000 nM (sheet 'Samples'); n = 1
NUAK1 = details: read-out: apparent Kd; compound concentrations:100 nM and 1000 nM (sheet 'Samples'); n = 1
NUAK2 = details: read-out: apparent Kd; compound concentrations:100 nM and 1000 nM (sheet 'Samples'); n = 1
SLK = details: read-out: apparent Kd; compound concentrations:100 nM and 1000 nM (sheet 'Samples'); n = 1
STK10 = details: read-out: apparent Kd; compound concentrations:100 nM and 1000 nM (sheet 'Samples'); n = 1
FRK = details: read-out: apparent Kd; compound concentrations: 100 nM and 1000 nM (sheet 'Samples'), CATDS: 0.227181560235134; n = 1
HCK = details: read-out: apparent Kd; compound concentrations: 100 nM and 1000 nM (sheet 'Samples'), CATDS: 0.17687822419951399; n = 1
LCK = details: read-out: apparent Kd; compound concentrations: 100 nM and 1000 nM (sheet 'Samples'), CATDS: 0.18982268752043399; n = 1
LYN = details: read-out: apparent Kd; compound concentrations: 100 nM and 1000 nM (sheet 'Samples'), CATDS: 0.140123988269205; n = 1
MAP2K5 = details: read-out: apparent Kd; compound concentrations: 100 nM and 1000 nM (sheet 'Samples'), CATDS: 0.111910092443395; n = 1
TNK2 = details: read-out: apparent Kd; compound concentrations: 100 nM and 1000 nM (sheet 'Samples'), CATDS: 0.21718962243178; n = 1
GRK6 = details: read-out: apparent Kd, n = 1
JAK2 = details: read-out: apparent Kd; compound concentrations:100 nM and 1000 nM (sheet 'Samples'); n = 1
MAPK10 = details: read-out: apparent Kd, n = 1
MAPK9 = details: read-out: apparent Kd, n = 1
NLK = details: read-out: apparent Kd; compound concentrations:100 nM and 1000 nM (sheet 'Samples'); n = 1
GAK = details: read-out: apparent Kd, compound concentrations: 100 nM and 1000 nM (sheet 'Samples'), n = 1
NQO1 = details: read-out: apparent Kd; compound concentrations: 100 nM and 1000 nM (sheet 'Samples'), CATDS: 0.42980166948746801; n = 1
GARS = details: read-out: apparent Kd; compound concentrations: 100 nM and 1000 nM (sheet 'Samples'), CATDS: 0.112943260502492; n = 1
MAP3K6 = details: read-out: apparent Kd; compound concentrations: 100 nM and 1000 nM (sheet 'Samples'), CATDS: 0.103040219928506; n = 1
MTOR = details: read-out: apparent Kd; compound concentrations: 100 nM and 1000 nM (sheet 'Samples'), CATDS: 0.20477857042049299; n = 1
PIK3C2A = details: read-out: apparent Kd; compound concentrations: 100 nM and 1000 nM (sheet 'Samples'), CATDS: 0.109461657335159; n = 1
PIK3CA = details: read-out: apparent Kd; compound concentrations: 100 nM and 1000 nM (sheet 'Samples'), CATDS: 0.41958784794042803; n = 1
PRKDC = details: read-out: apparent Kd; compound concentrations: 100 nM and 1000 nM (sheet 'Samples'), CATDS: 0.14221616768717599; n = 1
RAB14 = details: read-out: apparent Kd; compound concentrations: 100 nM and 1000 nM (sheet 'Samples'), CATDS: 0.14270902117051201; n = 1
PDGFRB = details: read-out: apparent Kd; compound concentrations: 100 nM and 1000 nM (sheet 'Samples'), CATDS: 0.343232825956933; n = 1
HSP90B1 = details: read-out: apparent Kd; compound concentrations: 100 nM and 1000 nM (sheet 'Samples'), CATDS: 0.138909392239214; n = 1
MAP2K1 = details: read-out: apparent Kd; compound concentrations: 100 nM and 1000 nM (sheet 'Samples'), CATDS: 0.11714915098763; n = 1
MAPK8 = details: read-out: apparent Kd; compound concentrations: 100 nM and 1000 nM (sheet 'Samples'), CATDS: 0.17853758786403801; n = 1
[1] = compound concentrations: 100 nM and 1000 nM (sheet 'Samples'), CATDS: 1
[2] = compound concentrations:100 nM and 1000 nM (sheet 'Samples')

SMILES: O=C1Nc2ccccc2/C1=C/Nc1ccc(-n2cncn2)cc1 [GW301789X]
- potency estimated from few doses (FLT3; compound concentrations: 100 nM and 1000 nM (sheet 'Samples'), CATDS: 0.22267825375754199): 1370 nM
- potency estimated from few doses (MYLK3; compound concentrations: 100 nM and 1000 nM (sheet 'Samples'), CATDS: 0.63148030600185001): 176 nM
- potency estimated from few doses (TNIK; compound concentrations: 100 nM and 1000 nM (sheet 'Samples'), CATDS: 0.21425546336559301): 1520 nM
- potency estimated from few doses (TTK; CATDS: 0.19017518811714801): 2180 nM

SMILES: CC(C)c1ccc2c(c1)NC(=O)/C2=N/Nc1ccc(S(N)(=O)=O)cc1 [GW300653X]
- potency estimated from few doses (FLT3; [1]): 716 nM

SMILES: CN1C(=O)C(c2c[nH]c3ccccc23)=C(c2c[nH]c3ccccc23)C1=O [RO0316045-000]
- potency estimated from few doses (FLT4; compound concentrations: 100 nM and 1000 nM (sheet 'Samples'), CATDS: 0.55988503208503904): 1370 nM
- potency estimated from few doses (NQO2): 2110 nM

SMILES: Cn1nc(-c2ccc(NC(=O)Nc3ccc4ccccc4c3)c(F)c2)c2cnc(NCCN3CCOCC3)nc21.O=C(O)C(F)(F)F [SB-750250-M]
- potency estimated from few doses (FN3KRP): 1800 nM

SMILES: C[C@@H](Oc1cc(-n2cnc3cc(-c4cnn(C)c4)ccc32)sc1C(N)=O)c1ccccc1Cl [GSK580432A]
- potency estimated from few doses (FLT3; [2]): 1300 nM
- potency estimated from few doses (FLT4; [2]): 1610 nM
- potency estimated from few doses (MAP3K1): 129 nM
- potency estimated from few doses (MAP4K5): 1040 nM
- potency estimated from few doses (NUAK1): 598 nM
- potency estimated from few doses (NUAK2): 525 nM
- potency estimated from few doses (SLK): 615 nM
- potency estimated from few doses (STK10): 160 nM

SMILES: Cc1ccc(C(=O)Nc2ccc(Nc3ccnc4cc(-c5ccccn5)ccc34)cc2O)cc1.Cl [GW440146A]
- potency estimated from few doses (FRK): 250 nM
- potency estimated from few doses (HCK): 398 nM
- potency estimated from few doses (LCK): 346 nM
- potency estimated from few doses (LYN): 686 nM
- potency estimated from few doses (MAP2K5): 1450 nM
- potency estimated from few doses (TNK2): 270 nM

SMILES: Cn1c(=O)c(Oc2ccc(F)cc2F)cc2cnc(NC3CCOCC3)nc21 [RO3304806-000]
- potency estimated from few doses (GRK6; [2]): 1350 nM
- potency estimated from few doses (JAK2): 603 nM
- potency estimated from few doses (MAPK10; [2]): 1000 nM
- potency estimated from few doses (MAPK9; [2]): 1780 nM
- potency estimated from few doses (NLK): 1620 nM

SMILES: C#Cc1cccc(Nc2ncnc3ccc(OCCCCNCCS(C)(=O)=O)cc23)c1 [GW680191X]
- potency estimated from few doses (GAK; CATDS: 0.59760522623710299): 804 nM
- potency estimated from few doses (NQO1): 1580 nM

SMILES: Nc1ncnc2c1ncn2-c1cccc2ccccc12 [SKF-97184]
- potency estimated from few doses (GARS): 1670 nM
- potency estimated from few doses (MAP3K6): 2270 nM
- potency estimated from few doses (MTOR): 419 nM
- potency estimated from few doses (PIK3C2A): 1840 nM
- potency estimated from few doses (PIK3CA): 132 nM
- potency estimated from few doses (PRKDC): 896 nM
- potency estimated from few doses (RAB14): 889 nM

SMILES: Cl.N#Cc1cccc(Nc2ncc(-c3ccccc3)o2)c1 [GW627834A]
- potency estimated from few doses (FLT3; [1]): 344 nM

SMILES: COc1cc(N2CCN(C(C)C)CC2)ccc1Nc1nc(Nc2cccc3ncccc23)c2cc[nH]c2n1 [GSK1511931A]
- potency estimated from few doses (GAK; CATDS: 0.87402661457119502): 83.9 nM
- potency estimated from few doses (TTK; CATDS: 0.35015598460163): 1080 nM

SMILES: C/C(Nc1ccc(S(N)(=O)=O)cc1)=C1/C(=O)Nc2ccccc21 [GW335962X]
- potency estimated from few doses (FLT3; [2]): 524 nM
- potency estimated from few doses (MYLK3; [2]): 629 nM
- potency estimated from few doses (TNIK; [2]): 2260 nM

SMILES: COc1ccc(Nc2ncc(-c3ccccc3)o2)cc1OC.Cl [GW575533A]
- potency estimated from few doses (FLT3; compound concentrations: 100 nM and 1000 nM (sheet 'Samples'), CATDS: 0.92036474930911705): 4.09 nM
- potency estimated from few doses (PDGFRB): 90.5 nM

SMILES: Nc1ncnc2c1ncn2-c1ccc(Cl)cc1 [AH2635]
- potency estimated from few doses (FLT3; [1]): 1610 nM

SMILES: CCC(=O)c1c(-c2ccccc2)c2cc(Cl)ccc2c(=O)n1Cc1cc(S(C)(=O)=O)n(CC(N)=O)n1 [TPKI-105]
- potency estimated from few doses (GRK6; compound concentrations: 100 nM and 1000 nM (sheet 'Samples'), CATDS: 0.114980307902388): 2180 nM
- potency estimated from few doses (HSP90B1): 1090 nM
- potency estimated from few doses (MAP2K1): 2010 nM
- potency estimated from few doses (MAPK10; compound concentrations: 100 nM and 1000 nM (sheet 'Samples'), CATDS: 0.46372584389591998): 90.1 nM
- potency estimated from few doses (MAPK8): 543 nM
- potency estimated from few doses (MAPK9; compound concentrations: 100 nM and 1000 nM (sheet 'Samples'), CATDS: 0.26244745216645099): 235 nM
